# ClpP mod: qHTS Assay for Activators of ClpP. Potency, µM (series often up to 57.5 µM), inactives show at the highest dose activity change, negative = active. purified B. subtilis ClpP, FRET peptide cleavage, 20 min. AID 651965, 2013. hit rate 1.9% among 340,000; active = well fitted falling curve with a large enough effect; inconclusive = small, poorly fitted or top-dose-only effect; inactive = no such curve, though single readings can be large or run the other way; note: the source files actives as falling curves though it sought activators and does not explain the sign; nearly all actives have a fitted effect of over 65% in size
# Target sequence (P80244 whole entry, looked up): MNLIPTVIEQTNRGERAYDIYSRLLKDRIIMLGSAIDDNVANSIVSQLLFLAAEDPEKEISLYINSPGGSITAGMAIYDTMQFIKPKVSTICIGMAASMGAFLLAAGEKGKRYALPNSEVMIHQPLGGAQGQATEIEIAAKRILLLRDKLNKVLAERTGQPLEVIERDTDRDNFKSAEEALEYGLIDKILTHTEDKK
#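 ClpP 10 microg/mL final, pH 8 Tris/KCl buffer with BSA, glycerol, Tween-20; compound pinned in; FRET-FV substrate; RT 20 min; Ex320/Em430; ΔFRET vs ADEP 5.8 microM, DMSO, no enzyme.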
# TDP1 inh: TDP1 (human) enzyme inhibition. recombinant TDP1, AlphaScreen DNA substrate cleavage. Potency, µM (highest dose often 130 µM), for inactives: at the top dose activity change, negative = inhibition, most hits filed as inhibitors. hit rate 0.28% among 350,000; note: % is set by controls: 0 for no effect and ±100 for the full control effect; nearly all actives have a fitted effect of over 40% in size
#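 Tdp1 1 nM final; 15 min RT w/ cpd; substrate 15 nM, 5 min; beads 10 ug/ml, 10 min; AlphaScreen read. Neg ctrl: no enzyme.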
# Rango complex inh: prevents formation of the Rango-importin beta complex. Potency, µM (highest dose often 92.2 µM), without a hit: at the highest dose inhibition of complex formation. hit rate 0.031% among 340,000. Rango CFP/YFP FRET sensor + importin beta, 45 min. AID 540263; calls by dose curve;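 note: 0% = DMSO wells and 100% = buffer wells lacking importin beta; nearly all actives have a fitted effect of over 15% in size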
#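 Inhibition scored from the CFP 486 nm/YFP 530 nm FRET ratio 45 min after adding 0.125 microM importin beta to 50 nM Rango biosensor preincubated 5 min with compound (room temperature, PBS with DTT, Tween-20, BSA). No-importin wells as positive control.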
# 12-LOX inh: inhibitors of human 12S-lipoxygenase ALOX12. purified 12hLO, xylenol orange hydroperoxide absorbance. Potency, µM (titrated, usually from 108 µM), without a hit: top-dose activity change, negative = inhibition, usual class: inhibitors. hit rate 1.1% among 580,000. AID 1671190; note: % is set by controls: 0 for no effect and ±100 for the full control effect
#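 Purified human 12hLO (150 nM final) in 25 mM Hepes, 0.01% Triton X-100, pH 7.0 was preincubated 15 min at room temperature with compound. Then 40 uM arachidonic acid was added, 30 min. Hydroperoxide was read by Fe-XO absorbance ratio 573/405 nm.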
# Rango dissoc inh: inhibition of RanGTP-driven Rango-importin beta dissociation; Biochemical FRET Rango-importin beta, RanGTP-induced dissociation; AID 540253; hit rate 0.071% among 340,000; Potency, µM (doses to about 46.1 µM), without a hit: at the highest dose activity change, negative = inhibition; O95149+P62826; calls by dose curve; note: % of control where 0% means no effect; nearly all actives have a fitted effect of over 45% in size
#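 FRET read at 45 min, room temperature: inhibitors block the CFP/YFP signal rise when RanGTP (0.6 uM Ran, 2 mM GTP, 0.2 uM RCC1) frees Rango (0.1 uM) from importin beta (0.25 uM). Pre-read after 5 min compound exposure flags interference.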
# TSG101-PTAP inh: blocks PTAP/TSG101 interaction to inhibit HIV-1 budding | AID 493005 | Fluorescence polarization, FITC-PTAP peptide / Tsg101 binding | 340,000 tested, under 10 active | Potency, µM (titrated, usually from 115 µM), without a hit: at the highest dose activity change, negative = inhibition, usual class: inhibitors; active = well fitted inhibition curve with a large enough effect in the main read-out, with a control signal flat, not every such curve was filed as active; inconclusive = small, poorly fitted or top-dose-only effect, or effect the other way, or a change in a side signal; inactive = no such curve, though single readings can be large or run the other way; note: % of control where 0% means no effect
# Target sequence (Q99816 whole entry, looked up): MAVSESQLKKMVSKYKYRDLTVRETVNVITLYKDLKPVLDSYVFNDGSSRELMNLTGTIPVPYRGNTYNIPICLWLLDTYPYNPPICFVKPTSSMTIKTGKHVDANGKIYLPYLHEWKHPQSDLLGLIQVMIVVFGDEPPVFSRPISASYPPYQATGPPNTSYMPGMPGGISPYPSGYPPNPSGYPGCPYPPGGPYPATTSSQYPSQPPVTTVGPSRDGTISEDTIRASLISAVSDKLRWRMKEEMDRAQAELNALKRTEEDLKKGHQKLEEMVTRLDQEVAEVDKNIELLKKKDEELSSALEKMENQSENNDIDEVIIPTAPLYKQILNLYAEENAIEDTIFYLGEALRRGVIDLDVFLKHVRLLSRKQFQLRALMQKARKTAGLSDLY
#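 Fluorescence polarization binding of Tsg101 binding domain (10 uM final) to FITC-labeled PTAP peptide (50 nM final) in HEPES pH 7.5 buffer with NaCl, Tween 20, EDTA, TCEP. Compounds added before peptide; binding 20 min at RT.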
# * marks the source's active call; other numbers are inactive results; ? = inconclusive; . = not tested or not shown; ! = not active in a repeat; [ ] = another dose, or the depositor's remark. Most compounds without a hit are left out; they make up all but 2.4% or so of the library. Unless noted, calls come from the whole dose curve; as a rule, active = well fitted curve in the direction sought with a large enough effect; inconclusive = small, poorly fitted or top-dose-only effect, or another doubt; inactive = no such curve, though single readings can be large; an effect the other way counts as inactive or inconclusive. Potency is the fitted concentration of half-maximal effect.
SMILES,ClpP mod,TDP1 inh,Rango complex inh,12-LOX inh,Rango dissoc inh,TSG101-PTAP inh
Cc1ccc(NC(=O)c2cccs2)cc1S(=O)(=O)Nc1cccc(Cl)c1,-7%,-3%,-1%,-28%,-8%,-4%
COc1cccc(CC(=O)N2CCCCCCNC(=O)[C@H]3CCCC[C@H]32)c1,.,.,.,10%,.,.
CCc1nc(N2CCN(C(=O)c3ccccc3)CC2)c(C#N)c2c1COC(C)(C)C2,25µM*,5%,?,-1%,-4%,-12%
CC(C)CCNc1nc(-c2ccc(O)c(C(N)=O)c2)cs1,.,.,.,7.9µM*,.,.
COc1ccc(C(C#N)=C2C=CC(=NO)C(C)=C2Cl)cc1,3%,.,-4%,20µM*,-22%,0%
COc1cc2cc(CN(CCCO)S(=O)(=O)c3ccccc3Cl)c(=O)[nH]c2cc1OC,?,-2%,0%,-18%,-1%,-4%
CC(C)c1ccc(OCCCCN2CCCCC2)cc1,.,.,2%,0%,10%,1%
Cc1cc2c(c(=O)n1CCN(C)C)C(c1ccncc1)C(C#N)=C(N)O2 (stereo unspecified),2.5µM*,2%,1%,-8%,-4%,0%
CCOC(=O)C1Nc2ccc(Br)cc2C2C=CCC12 (stereo unspecified),.,.,-4%,?,1%,-3%
O=C1NC2(CCN(CC3CCCCC3)CC2)Oc2ccccc21,.,.,.,-19%[176 µM],.,.
COc1ccc2c3c([nH]c2c1)[C@H](CO)N(C(=O)C1CCCC1)CC31CCN(C(=O)c2ccncc2)CC1,.,.,.,-20%,.,.
O=C1c2ccccc2NC2(CCCCC2)N1N=C1CCCCC1,18µM*,5%,0%,-5%,19%,0%
Cc1cc(C)nc(NS(=O)(=O)c2ccc(NC(=O)c3cc(-c4ccccc4)nc4ccccc34)cc2)n1,0%,5%,-1%,0%,-15%,0%
COc1ccc(NC(=O)c2ccc3c(c2)c(C)c(C)n3Cc2ccc(F)cc2)c(OC)c1,22µM*,8%,.,-21%,.,.
Cc1nc(Cl)sc1C(=O)Nc1ccc(Cl)cc1,28µM*,1%,1%,?,11%,-1%
COCCn1c(SCCCc2ccccc2)nc2c1c(=O)[nH]c(=O)n2C,-3%,1%,4%,-28%,-13%,-3%
O=C(O)c1nn(CC(=O)N2CCCCCC2)c(=O)c2ccccc12,28µM*,-1%,-1%,1%,-12%,0%
COc1cc(Cl)ccc1OCc1cc(C(=O)NC(C)Cc2cccnc2)no1 (stereo unspecified),28µM*,2%,0%,10%,1%,0%
COc1cccc(C=C(C#N)C(=O)c2ccccc2)c1,-4%,.,.,?,.,.
CCc1cc(=O)oc2c(C)c(OCc3cccc(OC)c3)ccc12,.,.,.,0%,.,.
Cc1nc2ccccc2c2oc(C(=O)NCCN3CCCCC3C)cc12 (stereo unspecified),4%,0%,-3%,1%[57.4 µM],1%,-5%
COC(=O)c1ccccc1N/C=C/C(=O)c1ccc(Br)cc1,25µM*,-6%,?,1%,?,-2%
Cc1cccc(Nc2ncccc2C(=O)O)c1C,2%,3%,0%,-22%,8%,-2%
COC(=O)c1ccc2c(=O)[nH]c(CN3c4ccccc4CC3C)nc2c1 (stereo unspecified),-14%,4%,1%,-1%,18%,-5%
O=C(CCCN1C(=O)/C(=C/c2ccccc2Cl)SC1=S)NCCCN1CCOCC1,1%,10%,0%,-4%,-13%,-1%
SMILES,ClpP mod,TDP1 inh,Rango complex inh,12-LOX inh,Rango dissoc inh,TSG101-PTAP inh
COc1ccc2c(c1)C1NC(=S)NC(C)(O2)C1C(=O)Nc1ccc(Cl)cc1 (stereo unspecified),-5%,3%,-6%,40µM*,16%,1%
CCCOc1ccc(-c2nc(OCC)c3ccccc3n2)cc1,32µM*,1%,1%,5%,-18%,-9%
CCOC(=O)C1=C(COC(=O)c2ccc3ccccc3c2O)NC(=O)NC1C (stereo unspecified),5%,3%,0%,40µM*,18%,-10%
O=c1[nH]c(=O)c2nc(-c3ccc(Cl)cc3)cnc2[nH]1,.,4%,?,?,?,-1%
CCOc1ccc(-c2nnc(-c3ccco3)o2)cc1OCC,22µM*,4%,0%,0%,9%,-2%
Cc1ccc2c(n1)sc1c(N)ncnc12,32µM*,1%,-3%,47%,-16%,-5%
Cc1ccc(C(C(=O)NCC2CCCO2)N(Cc2ccccc2)C(=O)c2ccc(-c3ccccc3)[nH]2)o1 (stereo unspecified),?,11%,0%,-22%,3%,-2%
O=C(c1ccccc1)C(Sc1ccccn1)c1ccccc1 (stereo unspecified),.,.,.,16%,.,.
COc1cccc(C2c3cc4c(cc3OC(NNC(N)=O)C2C)OCO4)c1O (stereo unspecified),-6%,.,1%,16µM*,4%,-3%
Cc1c(Cl)cccc1NC(=O)CCc1ncc(-c2ccccc2)o1,.,.,.,-8%,.,.
CNC(=O)COC(=O)c1cc2c(C)nn(-c3ccc(F)cc3)c2s1,35µM*,5%,-1%,4%,-6%,-1%
COc1cccc(NC(=O)N2CCc3nc4cc(-c5ccccc5Cl)[nH]n4c(=O)c3C2)c1,.,.,.,35%,.,.
COc1ccc(S(=O)(=O)Nc2cc(SCC(=O)O)c(O)c3ccccc23)cc1,36%,.,1%,?,7%,-7%
Cn1cc(C(=O)N2C[C@@H](C(=O)O)[C@H](c3cccc(F)c3)C2)c(=O)[nH]c1=O,.,.,.,16%,.,.
CN1OC(C)(CC(=O)Nc2ccccc2F)N=C1c1cc(F)ccc1F (stereo unspecified),.,.,.,-14%,.,.
Cc1ccc(NC(=O)CSc2nnc(-c3cccs3)n2-n2cccc2)c(C)c1,.,.,.,1%,.,.
O=C1C2C3C=CC(CC3)C2C(=O)N1c1nccs1 (stereo unspecified),0%,10µM*,0%,-5%,-10%,-1%
CC(=O)Nc1ccc(NC(=O)CN2C(=O)NC(c3ccc(C)cc3)C3=C2COC3=O)cc1 (stereo unspecified),.,.,.,20%,.,.
O=C(O)c1cccc(NC(=S)NC(=O)c2ccc3ccccc3c2)c1,31%,7%,-1%,?,4%,0%
Cc1cc(O)c2c(c1O)C(=O)C(O)=C(O)C2=O,.,-12%,.,28µM*,.,.
COc1cccc(/C=N/NC(N)=S)c1OCc1ccccc1Cl,.,7%,-2%,28µM*,-3%,-2%
CCn1c2ccccc2c2cc(CN3CCN(C(=O)c4ccco4)CC3)ccc21,-16%,12%,-1%,0.56µM*,4%,-4%
CC(C)NC(=O)C[C@@H]1O[C@H](CNC(=O)C2CC2)[C@@H](O)[C@H]1O,.,.,.,56µM*,.,.

# High-throughput results deposited in PubChem by National Center for Advancing Translational Sciences (NCATS).
